Data as given in PubChem BioAssay.
Where “and” joins values, the source holds several entries; their conditions need not be identical. Equal values may be shown once. Calls of active or inactive are those of the source.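 The calls were made as follows, unless noted: active = inhibition at or above 50% relative to wild type and mutant plate controls; inactive = inhibition below 50%.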

Columns and labels:
[1] = inhibitors of TNFa-induced NFkB p65 translocation, primary screen, imaging, HUVEC, MLSMR starter and 10KST1 sets (AID 438;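 active = inhibition above 20% together with a positive visual image hit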;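 also: compound added about 3h40 before a 20 min TNFalpha stimulation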;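 as to inhibition: signal is the nuclear over cytoplasmic p65 intensity ratio per well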); conditions: HUVEC TNFa-induced p65 nuclear translocation; cell count: measured here: nuclei count (cytotoxicity indicator), at 2.08 µM unless noted; inhibition: at 2 µM, stronger effect = higher value unless noted
[2] = inhibitors of mutant huntingtin aggregation, primary screen, imaging, exon1htt(103Q)mCFP cells, high-content imaging (AID 483;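 active = visual image review flags a hit and inhibition of aggregation exceeds 20%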;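 also: compound exposure lasted 3 days before fixation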;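 as to nuclei count: percent of the per-plate median nuclei count of sample wells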); conditions: exon1htt(103Q)mCFP cell line, aggregate imaging, at 2 µM; inhibition of aggregation: stronger effect = higher value; nuclei count: measured here: cell count, toxicity
[3] = inhibitors of E-selectin induction by TNFa, primary screen, imaging, HUVEC, immunofluorescence, MLSMR starter and 10KST1 sets (AID 487;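 active = visually confirmed hit in the image check and inhibition above 20%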;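 as to inhibition: signal is fraction of cell area covered by stained E-selectin grains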;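 as to nuclei count: 100% = median nuclei count of all wells on the same plate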); conditions: HUVEC TNFalpha-induced E-selectin immunofluorescence imaging, at 2 µM; inhibition: stronger effect = higher value; nuclei count: measured here: cell number, toxicity
[4] = DUSP6 inhibitors restoring Erk phosphorylation by chemical complementation, primary imaging in DUSP6-transfected HeLa (AID 609;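 active = compounds giving at least 50% inhibition in the cell-based MKP-3 phosphatase rescue imaging test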;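 as to inhibition: phospho-Erk level distribution per well compared with pooled transfected vehicle control wells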); conditions: HeLa MKP-3 transfected, phospho-Erk imaging KS statistic, at 10 µM
[5] = target: Dual specificity protein phosphatase 6 (Homo sapiens) (UniProt Q16828); assay: as above; conditions: HeLa MKP-3 transfected, phospho-Erk imaging KS statistic, at 10 µM, stronger effect = higher value
Dual specificity protein phosphatase 6 (Homo sapiens), sequence (Q16828 whole entry, looked up): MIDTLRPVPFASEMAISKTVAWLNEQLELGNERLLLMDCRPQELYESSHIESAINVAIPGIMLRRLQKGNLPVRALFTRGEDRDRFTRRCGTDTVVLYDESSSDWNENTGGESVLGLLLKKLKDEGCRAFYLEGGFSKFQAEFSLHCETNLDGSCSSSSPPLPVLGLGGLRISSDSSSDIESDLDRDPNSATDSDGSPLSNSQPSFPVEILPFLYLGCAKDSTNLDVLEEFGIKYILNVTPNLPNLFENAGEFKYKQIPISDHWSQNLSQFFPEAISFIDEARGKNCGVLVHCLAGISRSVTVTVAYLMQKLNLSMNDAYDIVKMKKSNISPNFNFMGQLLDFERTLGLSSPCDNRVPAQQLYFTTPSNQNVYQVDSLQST

[6] = target: Voltage-gated potassium channel subunit beta-2 (Rattus norvegicus) (UniProt P62483); assay: KvBeta enzyme negative modulators, primary screen, biochemical, NADPH fluorescence (AID 622;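 active = fluorescence slope higher than the sample average by over 3 SD, cut at about -0.22 in these data, passing the limit was not always enough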;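 also: slope of raw intensity against log time taken from 70 to 1610 s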); conditions: recombinant KvBeta, 4-cyanobenzaldehyde reduction, at 10 µM, stronger effect = higher value
Voltage-gated potassium channel subunit beta-2 (Rattus norvegicus), sequence (P62483 whole entry, looked up): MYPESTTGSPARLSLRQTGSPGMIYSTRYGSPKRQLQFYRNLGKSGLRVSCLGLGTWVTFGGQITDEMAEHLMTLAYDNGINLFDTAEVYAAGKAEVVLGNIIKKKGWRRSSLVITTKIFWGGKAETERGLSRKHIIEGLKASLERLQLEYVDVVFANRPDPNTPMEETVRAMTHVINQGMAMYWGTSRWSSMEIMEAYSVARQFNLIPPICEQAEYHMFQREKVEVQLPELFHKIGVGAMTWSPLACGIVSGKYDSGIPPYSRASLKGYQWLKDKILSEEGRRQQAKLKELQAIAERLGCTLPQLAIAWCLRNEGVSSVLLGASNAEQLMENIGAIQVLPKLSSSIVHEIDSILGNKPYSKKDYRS

[7] = target: Voltage-gated potassium channel subunit beta-2 (Rattus norvegicus) (UniProt P62483); assay: KvBeta positive modulators, primary screen, biochemical, NADPH fluorescence (AID 623;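 active = NADPH fluorescence slope more negative than the mean of all samples by about 3 SD, 99.7% confidence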;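 also: fluorescence intensity change per second fitted from 20 to 320 s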); conditions: Recombinant KvBeta, NADPH fluorescence decrease slope, 10 min; at 10 µM; stronger effect = lower value
[8] = target: Alpha-2C adrenergic receptor (Homo sapiens) (UniProt P18825); assay: modulators of alpha2C/GIRK thallium flux, primary screen, cell-based, HEK293 alpha2C/GIRK1/2 (AID 624;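 active = fluorescence slope after compound addition differing from the mean of all screened samples at 99.7% confidence, in either direction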;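 also: slope of fluorescence ratio to pre-addition baseline per second over 15 to 24 s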); conditions: thallium flux BTC fluorescence, at 10 µM, actives lie on both sides
Alpha-2C adrenergic receptor (Homo sapiens), sequence (P18825 whole entry, looked up): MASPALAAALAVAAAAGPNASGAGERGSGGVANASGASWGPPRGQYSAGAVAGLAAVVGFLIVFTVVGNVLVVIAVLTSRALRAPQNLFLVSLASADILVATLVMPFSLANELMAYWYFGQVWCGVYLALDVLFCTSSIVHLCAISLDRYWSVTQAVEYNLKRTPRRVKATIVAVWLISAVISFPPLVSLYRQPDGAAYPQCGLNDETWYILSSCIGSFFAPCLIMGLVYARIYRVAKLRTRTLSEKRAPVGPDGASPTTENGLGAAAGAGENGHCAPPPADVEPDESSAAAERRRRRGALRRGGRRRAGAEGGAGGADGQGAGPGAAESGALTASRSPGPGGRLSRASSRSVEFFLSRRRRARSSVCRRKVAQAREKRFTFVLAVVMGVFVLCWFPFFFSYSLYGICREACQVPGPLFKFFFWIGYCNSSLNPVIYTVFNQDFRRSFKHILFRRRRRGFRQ

[9] = inhibitors of larval lipid processing in zebrafish, primary screen, whole organism, PED6 fluorescence, gall bladder and intestine (AID 686;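 active = a full or partial loss of lipid-probe fluorescence in the fish gall bladder, intestine or both, judged by eye; inactive = no fluorescence loss, or compound toxic to the fish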;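 also: larvae 5 to 7 days old with five fish per well; signal comes from phospholipase A2 cleavage of quenched PED6 carried via bile; overnight exposure to compound and PED6 before scoring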); conditions: Zebrafish larvae PED6 lipid processing, fluorescence scoring
[10] = inhibitors of Chlamydomonas gravitaxis, primary screen, whole organism, Chlamydomonas reinhardtii, WT vs cilia-less mutant, absorbance, 96-well (AID 463189); conditions: OD600 absorbance, 2 days, at 10 µM, stronger effect = higher value;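 also: 0% = wild type cc124 cells in DMSO and 100% = ciliumless bld1 mutant cells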
[11] = inhibitors of Sendai virus-induced IRF3 signaling, primary screen, TLR/RLR signaling modifier project, cell-based, Sendai virus stimulus, luciferase, 10K MLSCN set (AID 602276;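 active = inhibition at or above 50% at 10 µM; inactive = inhibition below 50%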;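 also: firefly luciferase from ISG56 promoter only with Renilla not read in this screen; 0% = Sendai virus plus DMSO and 100% = medium plus DMSO without virus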); conditions: HEK293 RL24 IRF3 luciferase reporter, at 10 µM, stronger effect = higher value
[12] = inhibitors of poly I:C-induced TLR3 signaling, primary screen, cell-based, poly I:C stimulus, luciferase, 10K MLSCN set (AID 602277;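 active = inhibition of the reporter signal at or above 50%; inactive = inhibition below 50%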); conditions: HEK293-TLR3 RL24 IRF3 luciferase reporter, at 10 µM, stronger effect = higher value
[13] = target: Muscarinic acetylcholine receptor M4 (Homo sapiens) (UniProt P08173); assay: compounds altering M4/GIRK thallium flux, either direction, primary screen, M4 allosteric agonist project, cell-based, HEK293 M4/GIRK, BTC-AM (AID 625;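 active = fluorescence slope after compound addition differing from the mean of all tested samples at 99.7% confidence, mostly higher but some lower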;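 also: thallium influx through GIRK channels coupled to M4 in HEK293 cells with BTC-AM dye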); conditions: at 10 µM, actives lie on both sides
Muscarinic acetylcholine receptor M4 (Homo sapiens), sequence (P08173 whole entry, looked up): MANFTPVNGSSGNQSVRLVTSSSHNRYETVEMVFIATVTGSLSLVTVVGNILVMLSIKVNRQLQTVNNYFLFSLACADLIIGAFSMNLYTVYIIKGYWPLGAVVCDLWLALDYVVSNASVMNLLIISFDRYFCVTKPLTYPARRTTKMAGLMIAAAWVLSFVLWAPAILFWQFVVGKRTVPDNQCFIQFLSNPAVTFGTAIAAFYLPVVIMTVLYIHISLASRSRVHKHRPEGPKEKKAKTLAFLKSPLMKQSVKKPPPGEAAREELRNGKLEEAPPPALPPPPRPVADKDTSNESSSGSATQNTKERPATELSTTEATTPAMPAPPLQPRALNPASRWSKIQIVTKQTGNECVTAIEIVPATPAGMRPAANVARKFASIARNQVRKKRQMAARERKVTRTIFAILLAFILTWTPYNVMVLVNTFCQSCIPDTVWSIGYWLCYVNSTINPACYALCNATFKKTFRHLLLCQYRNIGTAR

[14] = measured here: cell density z-score
[15] = measured here: nuclear c-Myc green intensity z-score
[16] = measured here: nuclear pErk red intensity z-score, stronger effect = higher value

SMILES | cell count [1] | inhibition [1] | inhibition of aggregation [2] | nuclei count [2] [%] | inhibition [3] | nuclei count [3] [%] | z-score [4, 14] | z-score [4, 15] | z-score [4, 16] | inhibition [5] | fluorescence slope [6] | NADPH fluorescence slope [7] | slope [8] | outcome [9] | inhibition [10] | inhibition [11] | inhibition [12] | fluorescence slope [13]
CC[N+]1(C)CCCC(OC(=O)C(O)(c2ccccc2)c2ccccc2)C1 (centres undefined) | 672 | -11.6% (inactive) | -2.7% (inactive) | 107 | -116% (inactive) | 119 | 1.46 | -0.0245 | -0.802 | 5.42% (inactive) | -0.46 (inactive) | -4.6e-05 (inactive) | 0.0046 (inactive) | inactive | -2.15% (inactive) | -2.74% (inactive) | 37.1% (inactive) | –
CC(C)[C@@]1(NC(=O)[C@@H]2C=C3c4cccc5[nH]cc(c45)C[C@H]3N(C)C2)O[C@@]2(O)[C@@H]3CCCN3C(=O)[C@H](Cc3ccccc3)N2C1=O | 584 | -0.4% (inactive) | 7.1% (inactive) | 99.7 | -22.9% (inactive) | 114 | 0.234 | 0.806 | -0.53 | 10.2% (inactive) | -0.477 (inactive) | -1e-05 (inactive) | 0.00405 (inactive) | – | 1.14% (inactive) and 21.5% (inactive) | 22% (inactive) | 13.1% (inactive) | –
C=C1CC[C@@]2(O)[C@H]3Cc4ccc(O)c5c4[C@@]2(CCN3CC2CC2)[C@H]1O5 | 527 | 0.1% (inactive) | -9.9% (inactive) | 99.2 | -20.4% (inactive) | 109 | 0.737 | 1.29 | -0.809 | 14.6% (inactive) | -0.469 (inactive) | -4e-05 (inactive) | 0.00496 (inactive) | inactive | -15.6% (inactive) | -6.04% (inactive) | 25% (inactive) | –
Cc1ccc(C)c(C2(O)CC(C)N(C)CC2C)c1 (centres undefined) | 530 | 1.6% (inactive) | -5.5% (inactive) | 99.7 | -53.3% (inactive) | 111 | -0.226 | 0.594 | -0.947 | 5.35% (inactive) | -0.458 (inactive) | -4.2e-05 (inactive) | – | inactive | -6.61% (inactive) | -14.7% (inactive) | 94.6% (active) | 0.00518 (inactive)
COC1=CC(=O)OC(/C=C/c2ccccc2)C1 (centres undefined) | 562 | 0.9% (inactive) | 17.4% (inactive) | 92 | 1.6% (inactive) | 112 | 1.47 | -1.75 | -1.36 | 25.7% (inactive) | -0.448 (inactive) | -5.6e-05 (inactive) | 0.00584 (inactive) | inactive | -16.3% (inactive) | 0.4% (inactive) | -0.629% (inactive) | –
